Screen size: about 39,000 compounds; about 3,300 (8.5%) were called active. The sample as a whole holds a higher share of actives than the screen did.

This assay has as its system HepG2. The assay can be described thus: cytotoxicity call (relative viability < 0.9). The note with it: 10 µM.
With `O=C(C[C@@H]1CC[C@H](NS(=O)(=O)c2ccc(F)cc2)[C@H](CO)O1)N1CCC(Cc2ccccc2)CC1`, the cytotoxicity call is “inactive”.
`C=CCOC(=O)[C@H]1[C@@H]2C(=O)O[C@@H](c3ccccc3)[C@@H](c3ccccc3)N2[C@@H](c2ccc(OCCOC(=O)[C@@H]3C[C@@H]4C(=O)NCC(=O)N4[C@@H]3c3cccc(OCCO)c3)cc2)[C@]12C(=O)Nc1ccccc12`: the cytotoxicity call was “inactive”.
Regarding `O=C(CN1CCOCC1)N[C@@H]1CC[C@H](CCn2cc(C3CC3)nn2)O[C@@H]1CO`, the cytotoxicity call was “inactive”.
With `CCS(=O)(=O)NCC[C@H]1CC[C@H](NC(=O)C2CCOCC2)[C@H](CO)O1`, the cytotoxicity call was “inactive”.
Regarding `NC1CCC(N[C@@H]2C[C@H]2c2ccccc2)CC1` (stereo not given in full), the cytotoxicity call was “inactive”.
With `C[C@H](CO)N1C[C@H](C)[C@@H](CN(C)C(=O)Nc2ccc(C(F)(F)F)cc2)OCCCC[C@H](C)Oc2ccc(NS(=O)(=O)c3ccc(F)cc3)cc2C1=O`, the cytotoxicity call is “inactive”.
Next, `CCOn1ccnc1`: “inactive”.
In the case of `C[C@@H]1CN([C@H](C)CO)C(=O)c2c(c3ccccc3n2C)-c2ccccc2CO[C@@H]1CN(C)C(=O)Nc1ccc(-c2ccccc2)cc1`, the cytotoxicity call was “inactive”.
With `Cn1cnc(CCNC(=O)C[C@H]2CC[C@H]3[C@@H](COC[C@H](O)CN3C(=O)C3CC3)O2)c1`, the cytotoxicity call was “inactive”.
On to `CC(=O)O[C@H]1CC(C)(C)C[C@H]2[C@]13CO[C@@]21CC[C@@H]2[C@@]4(C)CC[C@H](O[C@@H]5O[C@H](C(=O)O)[C@@H](O)[C@H](O[C@@H]6O[C@H](CO)[C@H](O)[C@H](O)[C@H]6O[C@@H]6O[C@@H](C)[C@H](O)[C@@H](O)[C@H]6O)[C@H]5O[C@@H]5O[C@H](CO)[C@@H](O)[C@H](O)[C@H]5O)C(C)(C)[C@@H]4CC[C@@]2(C)[C@]1(C)C[C@H]3O`, for which the cytotoxicity call was “active”.
Turning to `CCCCCCCCCCCCCCCC(=O)OCC=C(C)C=CC=C(C)C=CC1=C(C)CCCC1(C)C`, the cytotoxicity call was “inactive”.
On to `C[C@@H]1CN([C@@H](C)CO)C(=O)Cc2cc(NC(=O)Cc3ccccc3)ccc2O[C@H]1CN(C)C(=O)Nc1ccc(C(F)(F)F)cc1`, for which the cytotoxicity call is “inactive”.
For the compound `COc1ccc(CN(C)C[C@H]2OCCCC[C@@H](C)Oc3ccc(NS(=O)(=O)c4ccc(F)cc4)cc3C(=O)N([C@H](C)CO)C[C@@H]2C)cc1`, the cytotoxicity call is “inactive”.
Turning to `C[C@@H]1CN([C@@H](C)CO)C(=O)c2cc(NC(=O)Cc3ccccc3)ccc2O[C@@H](C)CCCCO[C@@H]1CN(C)C(=O)C1CCCCC1`, the cytotoxicity call is “inactive”.
`CNC(=O)CN(C#N)c1nc(N(C)C)nc(N(C)C)n1`: the cytotoxicity call is “inactive”.
For `C[C@@H]1CN([C@@H](C)CO)C(=O)c2cccc(NS(=O)(=O)c3ccccc3)c2O[C@@H]1CN(C)S(=O)(=O)c1ccccc1`, the cytotoxicity call was “inactive”.
Next, `C[C@@H]1CN([C@@H](C)CO)C(=O)Cc2cc(NC(=O)Nc3ccc(C(F)(F)F)cc3)ccc2O[C@H]1CN(C)Cc1ccc(Cl)c(Cl)c1`: “active”.
Regarding `CC1(C)[C@H]2C[C@@H](O[C@H]3O[C@@H](CO)[C@@H](O)[C@@H](O)[C@@H]3O)[C@@]1(C)C[C@@H]2O`, the cytotoxicity call was “inactive”.
`C[C@H](CO)N1C[C@H](C)[C@H](CN(C)Cc2ccc(Cl)c(Cl)c2)Oc2ccc(NC(=O)Cc3cn(C)c4ccccc34)cc2CC1=O`: the cytotoxicity call is “active”.
On to `CCCCCCCCCCCCCCCCCCOC[C@H](COP(=O)(O)O[C@H]1[C@@H](O)[C@@H](O)[C@@H](O)C[C@@H]1OC)OC`, for which the cytotoxicity call was “inactive”.
With `C[C@@H]1CN([C@@H](C)CO)C(=O)Cc2cc(NC(=O)Nc3ccc(C(F)(F)F)cc3)ccc2O[C@@H]1CN(C)C(=O)NC1CCCCC1`, the cytotoxicity call is “active”.
As to `NCCn1nc([C@H]2CCN(C(=O)c3csc4c3CCCC4)C2)c2nccnc21`, the cytotoxicity call is “inactive”.
`COc1cc(C)ccc1S(=O)(=O)N1[C@@H]2CC[C@@H](C2)[C@H]1c1nc2cccc(OCc3ccc(F)cc3)c2[nH]1`: the cytotoxicity call was “inactive”.
With `COc1ccc(NC(=O)O[C@H]2[C@H](OC(=O)Nc3ccccc3-c3ccccc3)[C@H](OC(=O)Nc3ccccc3-c3ccccc3)[C@@H](OC)O[C@@H]2CO)cc1` the entry was “inactive”.
Regarding `C[C@H](CO)N1C[C@H](C)[C@@H](CN(C)S(=O)(=O)c2cn(C)cn2)Oc2ccc(NC(=O)Nc3ccccc3)cc2CC1=O`, the cytotoxicity call was “inactive”.
Take `O=C(C[C@H]1C=C[C@@H](NC(=O)CN2CCOCC2)[C@H](CO)O1)NCCc1ccccc1`: the cytotoxicity call is “inactive”.
Turning to `S=C1NCNCN1`, the cytotoxicity call is “inactive”.
Take `CCOC(=O)c1cc(C(=O)OCC)n(C)n1`: the cytotoxicity call is “inactive”.
Take `C[C@@H]1CCCCO[C@H](CN(C)C(=O)NC2CCCCC2)[C@@H](C)CN([C@@H](C)CO)C(=O)c2cc(NC(=O)c3ccncc3)ccc2O1`: the cytotoxicity call is “inactive”.
Next, `CC(C)NC(=O)N(C)C[C@@H]1OCCCC[C@H](C)Oc2ccc(NS(C)(=O)=O)cc2C(=O)N([C@@H](C)CO)C[C@@H]1C`: “inactive”.
Next, `CO[C@H]1O[C@H](CO)[C@@H](OC(=O)Nc2ccccc2-c2ccccc2)[C@H](OC(=O)Nc2ccccc2-c2ccccc2)[C@@H]1OC(=O)Nc1ccccc1-c1ccccc1`: “inactive”.
On to `C[C@H]1CN([C@@H](C)CO)C(=O)c2cc(C#CCN(C)C)cnc2O[C@@H]1CN(C)Cc1ccc2c(c1)OCO2`, for which the cytotoxicity call is “inactive”.
Next, `Cc1ccc(S(=O)(=O)NCC[C@H]2CC[C@H](NS(=O)(=O)c3ccccc3Cl)[C@H](CO)O2)cc1`: “inactive”.
For `COc1ccc(S(=O)(=O)Nc2ccc3c(c2)CC(=O)N([C@@H](C)CO)C[C@H](C)[C@@H](CN(C)S(=O)(=O)c2cccs2)O3)cc1`, the cytotoxicity call was “inactive”.
Take `C[C@@H]1CCCCO[C@H](CN(C)CC2CCCCC2)[C@H](C)CN([C@H](C)CO)C(=O)c2cc(NC(=O)Nc3ccc(F)cc3)ccc2O1`: the cytotoxicity call was “active”.
With `COc1ccc([Si](C)(C)[C@H]2[C@H](CC(=O)N(CCO)Cc3ccccc3)O[C@@]3(C(=O)N(Cc4ccc(N5CCOC5=O)cc4)c4ccccc43)[C@@H]2C)cc1` the entry was “inactive”; with `C[C@H](CO)N1C[C@H](C)[C@@H](CN(C)S(=O)(=O)c2ccccc2F)Oc2cc(C#Cc3cccc(F)c3)ccc2S1(=O)=O`, “inactive”.
Next, `C[C@@H]1CCCCO[C@H](CN(C)C(=O)Cc2ccccc2)[C@H](C)CN([C@@H](C)CO)C(=O)c2cc(NC(=O)NC3CCCCC3)ccc2O1`: “inactive”; `C[C@@H]1CN([C@@H](C)CO)C(=O)c2cccc(NC(=O)Nc3ccccc3)c2O[C@@H]1CN(C)Cc1ccc(-c2ccccc2)cc1`: “active”.
With `N[C@H]1CC[C@H](CCn2cc(C3CCCCC3)nn2)O[C@@H]1CO` the entry was “inactive”.
In the case of `C[C@@H]1CN([C@H](C)CO)C(=O)c2cc(NC(=O)C3CCCCC3)ccc2O[C@@H]1CN(C)Cc1ccc(-c2ccccc2)cc1`, the cytotoxicity call was “active”.
`Cc1ccc(S(=O)(=O)N(C)C[C@@H]2Oc3cc(C#Cc4ccncc4)ccc3S(=O)(=O)N([C@H](C)CO)C[C@@H]2C)cc1`: the cytotoxicity call was “active”.
Consider `Nc1cccc(-n2cc(CCC(=O)NO)nn2)c1`, for which the cytotoxicity call is “inactive”.
`C[C@@H]1CCCCO[C@@H](CN(C)CC2CC2)[C@H](C)CN([C@@H](C)CO)C(=O)c2cc(NC(=O)NC3CCCCC3)ccc2O1`: the cytotoxicity call was “inactive”.
For the compound `CO[C@H]1CN(C)C(=O)c2cc(NS(C)(=O)=O)ccc2OC[C@H](C)N(C(=O)C2CCCCC2)C[C@H]1C`, the cytotoxicity call was “inactive”.
Turning to `C=CCNC1=C2C[C@H](C)C[C@H](OC)[C@@H](O)[C@H](C)/C=C(\C)[C@H](OC(N)=O)[C@H](OC)/C=C/C=C(\C)C(=O)NC(=CC1=O)C2=O`, the cytotoxicity call is “active”.
Next, `COC(=O)CCCCCCC(=O)N/N=C/[C@H](O)[C@@H](O)[C@H](O)CO`: “inactive”; `CN1CCN(C(=O)C[C@H]2CC[C@H]3[C@@H](COC[C@H](O)CN3C(=O)C3CCCC3)O2)CC1`: “inactive”.
On to `COc1ccc(NC(=O)Nc2ccc3c(c2)[C@H]2C[C@H](CC(=O)NCC(F)(F)F)O[C@H](CO)[C@H]2O3)cc1`, for which the cytotoxicity call was “inactive”.
Regarding `O=c1[nH]nc2ccccn12`, the cytotoxicity call was “inactive”.
On to `CC(=O)c1cccc(C(F)(F)F)c1`, for which the cytotoxicity call is “inactive”.
Next, `COCC(=O)Nc1ccc2c(c1)C(=O)N(C)[C@@H]1CC[C@H](CC(=O)NC3Cc4ccccc4C3)O[C@H]1CO2`: “inactive”; `C[C@H](CO)N1C[C@H](C)[C@@H](CN(C)Cc2ccc3c(c2)OCO3)Oc2c(NC(=O)C3CCOCC3)cccc2C1=O`: “inactive”.
As for `CC(C)(O)C1CCC(C)(C2C(O)CC3(C)C4CC(OC5OC(CO)C(O)C(O)C5O)C5C(C)(C)C(OC6OCC(O)C(O)C6O)CCC56CC46CCC23C)O1` (stereo not given), the cytotoxicity call was “inactive”.
Take `c1cn2c3c(n1)CCCc3c1cc(C3CCCCC3)ccc12`: the cytotoxicity call is “inactive”.
Consider `COc1ccc(S(=O)(=O)Nc2cccc3c2O[C@@H](CN(C)C(=O)Nc2cccc4ccccc24)[C@H](C)CN([C@H](C)CO)C3=O)cc1`, for which the cytotoxicity call was “inactive”.
As to `CC(C)NC(=O)N(C)C[C@@H]1Oc2c(NC(=O)C3CCOCC3)cccc2C(=O)N([C@H](C)CO)C[C@@H]1C`, the cytotoxicity call is “inactive”.
As for `C[C@@H]1CN([C@H](C)CO)C(=O)c2cccc(NS(=O)(=O)c3cccs3)c2O[C@@H]1CN(C)CC1CC1`, the cytotoxicity call was “inactive”.
As for `C[C@H](CO)N1C[C@H](C)[C@@H](CN(C)C(=O)Nc2ccc(C(F)(F)F)cc2)Oc2c(NS(=O)(=O)c3ccc(Cl)cc3)cccc2C1=O`, the cytotoxicity call is “inactive”.
Consider `CO[C@H]1/C=C\C=C(/C)C(=O)NC2=CC(=O)C(NCCN(C)C)=C(C[C@@H](C)C[C@H](OC)[C@H](O)[C@@H](C)/C=C(\C)[C@@H]1OC(N)=O)C2=O`, for which the cytotoxicity call was “active”.
Turning to `O=C(C[C@@H]1CC[C@H]2[C@@H](COC[C@@H](O)CN2S(=O)(=O)c2ccccc2F)O1)N1CCC(Cc2ccccc2)CC1`, the cytotoxicity call was “inactive”.
For the compound `Cc1ccc(S(=O)(=O)Nc2cccc3c2O[C@H](CN(C)Cc2ccc(C(F)(F)F)cc2)[C@@H](C)CN([C@@H](C)CO)C3=O)cc1`, the cytotoxicity call is “inactive”.
In the case of `COc1ccc(C[C@@H](N)C(=O)N[C@@H]2[C@@H](O)[C@@H](n3cnc4c(N(C)C)ncnc43)O[C@@H]2CO)cc1`, the cytotoxicity call was “active”.
For `C[C@H]1CN([C@@H](C)CO)C(=O)Cc2cc(NC(=O)Cc3cn(C)c4ccccc34)ccc2O[C@@H]1CN(C)Cc1ccc(-c2ccccc2)cc1`, the cytotoxicity call was “inactive”.
For the compound `O=C(CCCCCC(=O)N/N=C/[C@H](O)[C@@H](O)[C@@H](O)[C@H](O)CO)NO`, the cytotoxicity call is “inactive”.

The values above are taken from the antibiotic and cytotoxicity screens of Wong et al. (2023).
